# Test results taken from article PMC11006913.
# Positions count from the first letter of the chain named.
# Key:
# Assay in all cases: PBM; 200 nM protein, PBS
# Details in all cases: dsDNA, one strand shown
# HOXC9 [1] = target: HOXC9 (Homo sapiens, UniProt P31274 178-260, K195R)
# HOXC9 [2] = target: HOXC9 (Homo sapiens, UniProt P31274 178-260)
# HOXC9 [3] = target: HOXC9 (Homo sapiens, UniProt P31274 178-260, R193K)
# HOXC9 [4] = target: HOXC9 (Homo sapiens, UniProt P31274 178-260, R222W)
# HOXB9 = HOXB9 (Homo sapiens, UniProt P17482 171-250, T197M)
# Sequence of HOXB9 (P17482 171-250 T197M): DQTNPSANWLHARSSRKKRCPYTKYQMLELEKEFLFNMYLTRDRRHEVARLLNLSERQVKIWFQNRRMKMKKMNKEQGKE
# HOXA4 [5] = target: HOXA4 (Homo sapiens, UniProt Q00056 201-287, R217L)
# Sequence of HOXA4 (Homo sapiens, UniProt Q00056 201-287, R217L) (Q00056 201-287 R217L): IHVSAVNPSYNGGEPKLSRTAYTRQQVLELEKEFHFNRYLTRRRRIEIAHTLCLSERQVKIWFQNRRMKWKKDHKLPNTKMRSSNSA
# PAX4 [6] = target: T1, PAX4 (Homo sapiens, UniProt O43316 9-242, R227W)
# T1 sequence: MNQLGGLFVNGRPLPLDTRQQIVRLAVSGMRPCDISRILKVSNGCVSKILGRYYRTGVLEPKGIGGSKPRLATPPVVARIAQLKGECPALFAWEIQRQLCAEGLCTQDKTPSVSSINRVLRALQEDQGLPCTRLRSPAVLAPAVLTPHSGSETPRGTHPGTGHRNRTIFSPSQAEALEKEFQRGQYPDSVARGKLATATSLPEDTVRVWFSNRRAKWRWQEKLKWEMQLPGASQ
# SIX6 [7] = target: T2, SIX6 (Homo sapiens, UniProt O95475 114-200, H141N)
# T2 sequence: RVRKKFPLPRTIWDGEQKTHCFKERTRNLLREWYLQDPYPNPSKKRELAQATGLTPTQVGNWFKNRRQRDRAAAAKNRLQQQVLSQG
# SIX6 [8] = target: T3, SIX6 (Homo sapiens, UniProt O95475 114-200, L143I)
# T3 sequence: T2 sequence with N28H, L30I
# SIX6 [9] = target: T4, SIX6 (Homo sapiens, UniProt O95475 114-200, T165A)
# T4 sequence: T2 sequence with N28H, T52A
# SIX6 [10] = target: T5, SIX6 (Homo sapiens, UniProt O95475 114-200)
# T5 sequence: T2 sequence with N28H
# VENTX = target: T6, VENTX (Homo sapiens, UniProt O95231 78-163)
# T6 sequence: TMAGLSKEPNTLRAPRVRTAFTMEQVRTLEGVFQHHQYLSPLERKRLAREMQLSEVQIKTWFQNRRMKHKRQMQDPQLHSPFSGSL
# HOXA4 [11] = target: HOXA4 (Homo sapiens, UniProt Q00056 201-287, W262R)
# Sequence of HOXA4 (Homo sapiens, UniProt Q00056 201-287, W262R) (Q00056 201-287 W262R): as the sequence (Q00056 201-287 R217L) above, with L17R, W62R counted along it
# HOXA4 [12] = target: HOXA4 (Homo sapiens, UniProt Q00056 201-287)
# Sequence of HOXA4 (Homo sapiens, UniProt Q00056 201-287) (Q00056 201-287): as the sequence (Q00056 201-287 R217L) above, with L17R counted along it
# PAX4 [13] = target: T7, PAX4 (Homo sapiens, UniProt O43316 9-242, R200K)
# T7 sequence: T1 sequence with R192K, W219R
# PAX4 [14] = target: T8, PAX4 (Homo sapiens, UniProt O43316 9-242)
# T8 sequence: T1 sequence with W219R
# PAX4 [15] = target: T9, PAX4 (Homo sapiens, UniProt O43316 9-242, R200Q)
# T9 sequence: T1 sequence with R192Q, W219R
# HOXC10 = HOXC10 (Homo sapiens, UniProt Q9NYD6 254-340)
# Sequence of HOXC10 (Q9NYD6 254-340): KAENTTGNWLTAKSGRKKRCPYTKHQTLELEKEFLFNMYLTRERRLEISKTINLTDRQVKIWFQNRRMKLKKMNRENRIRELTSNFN
# NKX2-6 = target: T10, NKX2-6 (Homo sapiens, UniProt A6NCS4 118-204, R150C)
# T10 sequence: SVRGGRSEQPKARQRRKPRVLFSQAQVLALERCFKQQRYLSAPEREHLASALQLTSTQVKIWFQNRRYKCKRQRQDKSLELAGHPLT
# Sequence of HOXC9 (Homo sapiens, UniProt P31274 178-260, R222W) (P31274 178-260 R222W): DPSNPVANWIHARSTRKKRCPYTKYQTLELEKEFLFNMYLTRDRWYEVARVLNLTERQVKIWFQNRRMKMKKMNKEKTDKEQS
# Sequence of HOXC9 (Homo sapiens, UniProt P31274 178-260, K195R) (P31274 178-260 K195R): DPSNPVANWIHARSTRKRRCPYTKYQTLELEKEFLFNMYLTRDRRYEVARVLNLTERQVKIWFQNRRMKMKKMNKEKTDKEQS
# Sequence of HOXC9 (Homo sapiens, UniProt P31274 178-260) (P31274 178-260): as the sequence (P31274 178-260 R222W) above, with W45R counted along it
# Sequence of HOXC9 (Homo sapiens, UniProt P31274 178-260, R193K) (P31274 178-260 R193K): as the sequence (P31274 178-260 R222W) above, with R16K, W45R counted along it
sequence,measurement,setting,value
CCCGGCTC,binding signal,HOXC9 [1],"9.4 upbm affinity estimate (log intensity, higher = more binding, comparable within an allelic series)"
same,binding signal,HOXC9 [2],"9.46 upbm affinity estimate (log intensity, higher = more binding, comparable within an allelic series)"
same,binding signal,HOXC9 [3],"9.4 upbm affinity estimate (log intensity, higher = more binding, comparable within an allelic series)"
same,binding signal,HOXC9 [4],"9.63 upbm affinity estimate (log intensity, higher = more binding, comparable within an allelic series)"
AATTATTA,binding signal,HOXB9,"10.1 upbm affinity estimate (log intensity, higher = more binding, comparable within an allelic series)"
same,binding signal,HOXA4 [5],"12 upbm affinity estimate (log intensity, higher = more binding, comparable within an allelic series)"
same,binding signal,HOXC9 [4],"11.1 upbm affinity estimate (log intensity, higher = more binding, comparable within an allelic series)"
same,binding signal,PAX4 [6],"11 upbm affinity estimate (log intensity, higher = more binding, comparable within an allelic series)"
CAGGCGCC,binding signal,SIX6 [7],"8.85 upbm affinity estimate (log intensity, higher = more binding, comparable within an allelic series)"
same,binding signal,SIX6 [8],"8.87 upbm affinity estimate (log intensity, higher = more binding, comparable within an allelic series)"
same,binding signal,SIX6 [9],"8.89 upbm affinity estimate (log intensity, higher = more binding, comparable within an allelic series)"
same,binding signal,SIX6 [10],"8.81 upbm affinity estimate (log intensity, higher = more binding, comparable within an allelic series)"
CCGCCCCC,binding signal,VENTX,"7.95 upbm affinity estimate (log intensity, higher = more binding, comparable within an allelic series)"
CGCGTAGC,binding signal,SIX6 [7],"9.02 upbm affinity estimate (log intensity, higher = more binding, comparable within an allelic series)"
same,binding signal,SIX6 [8],"8.99 upbm affinity estimate (log intensity, higher = more binding, comparable within an allelic series)"
same,binding signal,SIX6 [9],"9.02 upbm affinity estimate (log intensity, higher = more binding, comparable within an allelic series)"
same,binding signal,SIX6 [10],"9 upbm affinity estimate (log intensity, higher = more binding, comparable within an allelic series)"
CCTAGCTC,binding signal,HOXA4 [11],"9.86 upbm affinity estimate (log intensity, higher = more binding, comparable within an allelic series)"
same,binding signal,VENTX,"8.47 upbm affinity estimate (log intensity, higher = more binding, comparable within an allelic series)"
same,binding signal,HOXA4 [5],"9.83 upbm affinity estimate (log intensity, higher = more binding, comparable within an allelic series)"
same,binding signal,HOXA4 [12],"9.82 upbm affinity estimate (log intensity, higher = more binding, comparable within an allelic series)"
AGGGTCCC,binding signal,HOXA4 [11],"9.9 upbm affinity estimate (log intensity, higher = more binding, comparable within an allelic series)"
same,binding signal,HOXA4 [5],"9.79 upbm affinity estimate (log intensity, higher = more binding, comparable within an allelic series)"
same,binding signal,HOXA4 [12],"9.74 upbm affinity estimate (log intensity, higher = more binding, comparable within an allelic series)"
CGGGCCCG,binding signal,PAX4 [13],"9.58 upbm affinity estimate (log intensity, higher = more binding, comparable within an allelic series)"
same,binding signal,PAX4 [14],"9.62 upbm affinity estimate (log intensity, higher = more binding, comparable within an allelic series)"
same,binding signal,PAX4 [15],"9.41 upbm affinity estimate (log intensity, higher = more binding, comparable within an allelic series)"
same,binding signal,PAX4 [6],"9.33 upbm affinity estimate (log intensity, higher = more binding, comparable within an allelic series)"
GCCCCCCA,binding signal,HOXA4 [11],"9.56 upbm affinity estimate (log intensity, higher = more binding, comparable within an allelic series)"
same,binding signal,HOXA4 [5],"9.68 upbm affinity estimate (log intensity, higher = more binding, comparable within an allelic series)"
same,binding signal,HOXA4 [12],"9.71 upbm affinity estimate (log intensity, higher = more binding, comparable within an allelic series)"
ACAATTAT,binding signal,HOXB9,"9.96 upbm affinity estimate (log intensity, higher = more binding, comparable within an allelic series)"
GCCAGCCC,binding signal,HOXC9 [1],"9.67 upbm affinity estimate (log intensity, higher = more binding, comparable within an allelic series)"
same,binding signal,SIX6 [7],"9.06 upbm affinity estimate (log intensity, higher = more binding, comparable within an allelic series)"
same,binding signal,SIX6 [8],"8.94 upbm affinity estimate (log intensity, higher = more binding, comparable within an allelic series)"
same,binding signal,HOXC9 [2],"9.67 upbm affinity estimate (log intensity, higher = more binding, comparable within an allelic series)"
same,binding signal,SIX6 [9],"9.01 upbm affinity estimate (log intensity, higher = more binding, comparable within an allelic series)"
same,binding signal,HOXC9 [3],"9.67 upbm affinity estimate (log intensity, higher = more binding, comparable within an allelic series)"
same,binding signal,SIX6 [10],"8.98 upbm affinity estimate (log intensity, higher = more binding, comparable within an allelic series)"
same,binding signal,HOXC9 [4],"9.62 upbm affinity estimate (log intensity, higher = more binding, comparable within an allelic series)"
GTCCTGCA,binding signal,VENTX,"8.28 upbm affinity estimate (log intensity, higher = more binding, comparable within an allelic series)"
ATAATTGC,binding signal,HOXB9,"10.2 upbm affinity estimate (log intensity, higher = more binding, comparable within an allelic series)"
same,binding signal,HOXC9 [1],"12.6 upbm affinity estimate (log intensity, higher = more binding, comparable within an allelic series)"
GCAGGCGC,binding signal,HOXA4 [11],"9.8 upbm affinity estimate (log intensity, higher = more binding, comparable within an allelic series)"
same,binding signal,HOXC10,"9.86 upbm affinity estimate (log intensity, higher = more binding, comparable within an allelic series)"
same,binding signal,HOXA4 [5],"9.64 upbm affinity estimate (log intensity, higher = more binding, comparable within an allelic series)"
same,binding signal,NKX2-6,"9.36 upbm affinity estimate (log intensity, higher = more binding, comparable within an allelic series)"
same,binding signal,HOXA4 [12],"9.74 upbm affinity estimate (log intensity, higher = more binding, comparable within an allelic series)"
TCCCCCCA,binding signal,HOXA4 [11],"9.6 upbm affinity estimate (log intensity, higher = more binding, comparable within an allelic series)"
same,binding signal,HOXA4 [5],"9.7 upbm affinity estimate (log intensity, higher = more binding, comparable within an allelic series)"
same,binding signal,HOXA4 [12],"9.81 upbm affinity estimate (log intensity, higher = more binding, comparable within an allelic series)"
CGGCTAGC,binding signal,HOXC10,"9.98 upbm affinity estimate (log intensity, higher = more binding, comparable within an allelic series)"
ACCAAATA,binding signal,HOXC10,"10.8 upbm affinity estimate (log intensity, higher = more binding, comparable within an allelic series)"
AGCCGGTC,binding signal,NKX2-6,"9.54 upbm affinity estimate (log intensity, higher = more binding, comparable within an allelic series)"
AATTAACC,binding signal,PAX4 [13],"11.6 upbm affinity estimate (log intensity, higher = more binding, comparable within an allelic series)"
same,binding signal,PAX4 [14],"12.1 upbm affinity estimate (log intensity, higher = more binding, comparable within an allelic series)"
same,binding signal,PAX4 [15],"11.9 upbm affinity estimate (log intensity, higher = more binding, comparable within an allelic series)"
same,binding signal,PAX4 [6],"10.8 upbm affinity estimate (log intensity, higher = more binding, comparable within an allelic series)"
CACGGCTG,binding signal,NKX2-6,"9.52 upbm affinity estimate (log intensity, higher = more binding, comparable within an allelic series)"
AGAGCTCT,binding signal,HOXC10,"10 upbm affinity estimate (log intensity, higher = more binding, comparable within an allelic series)"
AATTATCT,binding signal,PAX4 [13],"11.7 upbm affinity estimate (log intensity, higher = more binding, comparable within an allelic series)"
same,binding signal,PAX4 [14],"12.2 upbm affinity estimate (log intensity, higher = more binding, comparable within an allelic series)"
same,binding signal,PAX4 [15],"11.9 upbm affinity estimate (log intensity, higher = more binding, comparable within an allelic series)"
same,binding signal,PAX4 [6],"10.9 upbm affinity estimate (log intensity, higher = more binding, comparable within an allelic series)"
GAGTCGCC,binding signal,NKX2-6,"9.64 upbm affinity estimate (log intensity, higher = more binding, comparable within an allelic series)"
GCCGGCGA,binding signal,PAX4 [13],"9.18 upbm affinity estimate (log intensity, higher = more binding, comparable within an allelic series)"
same,binding signal,PAX4 [14],"9.12 upbm affinity estimate (log intensity, higher = more binding, comparable within an allelic series)"
same,binding signal,PAX4 [15],"9.11 upbm affinity estimate (log intensity, higher = more binding, comparable within an allelic series)"
same,binding signal,PAX4 [6],"9.19 upbm affinity estimate (log intensity, higher = more binding, comparable within an allelic series)"
CCGCCGAG,binding signal,NKX2-6,"9.67 upbm affinity estimate (log intensity, higher = more binding, comparable within an allelic series)"
